# High-throughput results (PubChem BioAssay)
# G9a inh = blocks human histone lysine methyltransferase G9a; Q96KQ7; G9a H3K9 monomethylation, AlphaScreen, 2 h; Potency, µM (doses to about 102 µM), inactives show top-dose activity, negative = inhibition, hits mostly inhibitors; 8.8% of 350,000 active; note: potency is the fitted concentration of half-maximal effect; nearly all actives have a fitted effect of over 75% in size
# Target sequence (Q96KQ7 913-1193 limits assumed): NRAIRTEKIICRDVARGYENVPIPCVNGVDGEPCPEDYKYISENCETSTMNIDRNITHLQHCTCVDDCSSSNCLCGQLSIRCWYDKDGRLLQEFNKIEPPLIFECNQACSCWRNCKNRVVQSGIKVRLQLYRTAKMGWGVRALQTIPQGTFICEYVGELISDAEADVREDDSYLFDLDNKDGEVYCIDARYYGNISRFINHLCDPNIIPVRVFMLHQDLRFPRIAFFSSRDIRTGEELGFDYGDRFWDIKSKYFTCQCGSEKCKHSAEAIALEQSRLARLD
#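 G9a (20 nM) preincubated 15 min RT with compounds, then 500 nM biotinylated H3K9 peptide and 20 uM SAM added; 2 h RT reaction. Monomethyl-H3K9 product detected by AlphaScreen with anti-H3K9me1 antibody, streptavidin donor and anti-rabbit IgG acceptor beads.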
# CCT modulator = modulators of cytosolic chaperonin (CCT/TRiC) activity; purified chaperonin ATPase assay, HTRF ADP detection, 30 min; activity change, % (test concentration not listed), hits read low; 0.3% of 360,000 active; AID 651819; in the data active = activity change below about -30%
#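 We incubate TRiC, 40 or 20 nM final, with library compounds at 76 uM and 10 uM ATP for 30 min at 37 °C. ADP formed is detected with Transcreener HTRF reagents after 30 min at room temperature.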
# MmCpn inh = inhibitors of Methanococcus maripaludis chaperonin TRiC (MmCpn). purified Mm-Cpn ATPase, ADP Transcreener TR-FRET. AID 504842. 0.031% of 330,000 active. Potency, µM (doses to about 76.9 µM), inactives show top-dose activity, negative = inhibition, actives largely listed as inhibitors; note: potency is the fitted concentration of half-maximal effect; nearly all actives have a fitted effect of over 80% in size
#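 Purified archaeal Mm-CPN (25nM final) preincubated 10 min at 37degC with compound, then 10uM ATP for 30 min at 37degC; ADP measured by HTRF Transcreener TR-FRET; buffer 30 mM TRIS pH 7.4, 100mM KCl, 5mM MgCl2, 1mM DTT.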
# PLK1 PBD block = blocks phosphopeptide binding to human PLK1 polo-box domain; P53350; Plk1 PBD binding of FITC phosphopeptide, fluorescence polarization; Potency, µM, inactives show max response, negative = inhibition, usual class: inhibitors; 2.8% of 360,000 active; note: potency is the fitted concentration of half-maximal effect; series mostly up to about 57 µM; nearly all actives have a fitted effect of over 65% in size
# VDR inh = inhibitors of human vitamin D receptor. P11473. VDR-SRC2-3 peptide fluorescence polarization, 2 h. Potency, µM, inactives show max response, negative = inhibition, most hits filed as inhibitors. 0.93% of 400,000 active. AID 504847; note: potency is the fitted concentration of half-maximal effect
# Target sequence (P11473 whole entry, looked up): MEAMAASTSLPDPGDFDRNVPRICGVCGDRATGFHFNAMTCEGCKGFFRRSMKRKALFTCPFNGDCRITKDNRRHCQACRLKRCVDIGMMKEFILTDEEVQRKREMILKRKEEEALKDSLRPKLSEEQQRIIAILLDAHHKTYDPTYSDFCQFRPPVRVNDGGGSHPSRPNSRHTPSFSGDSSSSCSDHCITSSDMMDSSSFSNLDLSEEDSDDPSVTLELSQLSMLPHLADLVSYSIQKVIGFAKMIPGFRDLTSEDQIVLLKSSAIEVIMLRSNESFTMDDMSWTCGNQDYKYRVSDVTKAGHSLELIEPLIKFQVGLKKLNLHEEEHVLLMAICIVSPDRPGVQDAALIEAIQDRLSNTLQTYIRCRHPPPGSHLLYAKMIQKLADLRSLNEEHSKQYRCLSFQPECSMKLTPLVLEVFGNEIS
#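 Signal is fluorescence polarization, reporting how far test compounds block the interaction of VDR with the SRC2-3 coregulator peptide after a 2 h room-temperature incubation.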
# Sfp PPTase inh = blocks B. subtilis Sfp PPTase activity; Biochemical Sfp PPTase activity, qHTS; Q9F4F7; Potency, µM, inactives show largest response in the series, negative = inhibition, actives largely listed as inhibitors; 3.5% of 310,000 active; AID 1490;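 note: the enzyme is Sfp with the accession as filed and its product quenches rhodamine fluorescence; potency is the fitted concentration of half-maximal effect; 0% = enzyme reaction without inhibitor and -100% = no enzyme wells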
#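 After 15 min at room temperature with compound, 15 nM Sfp received 5 uM rhodamine-CoA plus 12.5 uM BHQ-2-ybbR (50 mM Hepes pH 7.6, 10 mM MgCl2). Rate came from the fluorescence difference over 30 min, ex 525/em 598 nm.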
# Active calls of the source: *; ? = inconclusive; nt = no result given; ! = not active in a repeat; [ ] = remark or other dose. Rows were chosen to be rich in hits. Some 10% of all compounds tested hit in one or more screens of this group. Unless noted, calls come from the whole dose curve; as a rule, active = well fitted curve in the direction sought with a large enough effect; inconclusive = small, poorly fitted or top-dose-only effect, or another doubt; inactive = no such curve, though single readings can be large; an effect the other way counts as inactive or inconclusive. Unless noted, % is set by controls: 0 for no effect and ±100 for the full control effect.
SMILES,G9a inh,CCT modulator,MmCpn inh,PLK1 PBD block,VDR inh,Sfp PPTase inh
Cc1nc2nc(SCC(=O)c3ccc([N+](=O)[O-])cc3)[nH]c2cc1Br,20µM*,0.3,-0.9%,-20.3%,-28.1%,-3.4%
CCOC(=O)c1c(C)n(C)c2ccc(OC)c(NC(=O)CN3CCN(C(=O)c4ccco4)CC3)c12,31.6µM*,0.7,-0.5%,-2.6%,-5.2%,7.4%
Cc1cc2nc3c(=O)[nH]c(=O)[nH]c3nc2c([N+](=O)[O-])c1N,31.6µM*,-0.6,-2.6%,13.4µM*,-23.8%,?
Cc1cccc(C)c1NC(=O)CN1CCCCCC1,-38.2%[12.7 µM],nt,nt,nt,2.7%,14.0%
CNC(=O)C(=O)Nc1cc2c3c(c1)C(C)C(=O)N3CCC2 (stereo unspecified),1.41µM*,0.1,-3.6%,-13.4%,-0.4%,17.8%
COc1cccc(S(=O)(=O)NCc2ccc(C(=O)N3CCN(Cc4ccccc4)CC3)cc2)c1,nt,0.0,-2.4%,-9.8%,9.6%,16.5%
COc1ccc(Nc2nc(-c3sc(C)nc3C)cs2)cc1,nt,-0.9,-0.2%,-8.7%,-0.4%,-17.9%
C/C(=N\Nc1ccc([N+](=O)[O-])cc1[N+](=O)[O-])c1cc2c(ccc3ccccc32)oc1=O,nt,nt,-0.7%,nt,nt,-13.2%
Cc1ccc(NNC(=O)Nc2ccc(Cl)cc2)nn1,3.98µM*,-1.1,-4.1%,5.97µM*,17.8µM*,8.91µM*
Cc1cc(C2=NNC(=NC3CC3)SC2)c(C)n1-c1ccccc1F,?,-6.6,?,26.7µM*,?,44.7µM*
NS(=O)(=O)c1ccc(NC(=S)NC(=O)c2ccco2)cc1,56.2µM*,-2.0,?,-19.0%,-26.9%,44.7µM*!
CCN(C(=S)NC(=O)C1CC1)c1ccccc1,35.5µM*,1.7,0.2%,?,-9.8%,?
Cc1ccc(/C=C/C(=O)OCc2nc(N)nc(Nc3ccccc3C)n2)o1,50.1µM*,-1.8,-2.7%,1.6%,-18.9%,79.4µM*
O=C(Cn1sc2ccccc2c1=O)Nc1ccccc1,nt,-2.8,nt,1.19µM*,nt,nt
Cc1nc2ccccc2n1/N=C/c1cccnc1,13.6%,-3.3,-0.8%,-8.9%,-11.9%,33.9%
Cc1nn(C(C)c2nc(-c3ccccc3)no2)c(C)c1[N+](=O)[O-] (stereo unspecified),21.5%[59 µM],-2.2,0.1%,-6.5%,26.0%,-3.6%
CC(C)OC(=O)c1cc2c(ccn2C)n1CC(=O)N(Cc1ccccc1)c1ccc(F)cc1,28.2µM*,-0.9,-5.4%,-3.6%,-10.5%,-23.5%
CC(C)(C)NCC(O)COc1nsnc1N1CCOCC1 (stereo unspecified),48.4%[12.7 µM],nt,nt,nt,nt,nt
Cc1ccc(N(Cc2cc(=O)[nH]c3ccccc23)C(=O)C(C)C)cc1,50.1µM*,0.3,-1.6%,-16.0%,-4.4%,-2.2%
CCOC(=O)c1cc(C(C)(C)C)oc1CNC(=O)c1c(C)oc2c1CCCC2,?,-53.5*,-2.4%,-14.8%,-6.2%,-0.7%
CC(Oc1ccccc1)C(=O)Nc1nc(-c2ccncc2)cs1 (stereo unspecified),-9.1%[12.7 µM],0.6,0.9%,-16.7%,6.5%,nt
COc1ccc(Cn2c(CCC(=O)NCc3cccc(Cl)c3)nc3cccnc32)cc1,-13.0%[59 µM],nt,nt,nt,1.3%,nt
COc1cc(C(=O)OCC(=O)Nc2ccc(N3CCOCC3)cc2)ccc1OCC(C)C,6.31µM*,1.4,-0.3%,5.4%,-1.5%,nt
Cc1c(C(=O)N(C)C2CCCCC2)sc2nc3ccc(N)cc3n12,25.1µM*,nt,nt,nt,-28.4%,15.8%
COc1ccc(NC(=O)CSc2nc3ccccc3nc2N2CCC(C)CC2)cc1,54.8%[59 µM],nt,nt,nt,?,nt
SMILES,G9a inh,CCT modulator,MmCpn inh,PLK1 PBD block,VDR inh,Sfp PPTase inh
CCCC(=O)O[C@]1(C(=O)COC(C)=O)CC[C@H]2C3C[C@H](F)C4=CC(=O)C=CC4(C)[C@@]3(F)[C@@H](O)CC21C (stereo partly specified),-6.1%[12.7 µM],nt,nt,nt,4.4%,4.9%
O=C(NC(=S)Nc1cccc(S(=O)(=O)NC2=NCCC2)c1)c1cc(-c2ccco2)nc2ccccc12,39.8µM*,-0.8,-9.2%,?,-22.9%,?
CC(C)C(NC(=O)c1ccccc1)C(=O)OCC(=O)N1CCN(c2ccccc2)CC1 (stereo unspecified),-6.1%[12.7 µM],3.5,0.4%,1.3%,0.1%,nt
CC(=O)c1c(C)nn(CCC(=O)O)c1C,-40.8%,-1.0,1.2%,15µM*,?,5.9%
Cc1cc(C)nc(SCC(=O)c2ccc([N+](=O)[O-])cc2)n1,?,-5.3,-4.2%,21.2µM*,-28.0%,44.7µM*
O=C(Nc1ccccc1N1CCCC1)c1cccc(F)c1,35.5µM*,2.3,0.1%,1.2%,-5.7%,11.5%
C(=N\N1CCN(C2c3ccccc3-c3ccccc32)CC1)/c1cccs1,41.4%[0.501 µM],0.8,-2.7%,-5.0%,-3.6%,12.6%
CNC(=O)N(O)C1N(/N=C/c2ccc(C)cc2)C(=S)SC1(C)C (stereo unspecified),12.2%,-4.6,-1.0%,-10.4%,-5.8%,-7.3%
CCCC(=O)Nc1nc(C)c(-c2csc(Nc3ccccc3OC)n2)s1,?,0.7,?,-20.2%,-8.0%,-26.6%
O=C(NCCc1ccccc1)/C(=C\c1ccc([N+](=O)[O-])cc1)NC(=O)c1ccco1,39.8µM*,0.2,-0.6%,4.4%,3.7%,14.4%
COc1cc(NC(=O)CCS(=O)(=O)c2ccc(Br)cc2)cc(OC)c1,-5.4%[59 µM],nt,nt,nt,-2.0%,nt
COc1ccc(OC2C=CC(C#Cc3ccc(F)cc3F)OC2CO)cc1 (stereo unspecified),nt,nt,nt,nt,nt,-0.4%
Cc1cc(C)c(Cn2c3ccccc3c3cnn(CC(=O)NCCCc4ccccc4)c(=O)c32)c(C)c1,3.1%[59 µM],nt,nt,nt,1.9%,nt
CN1CC=C2C(C#N)=C(N)C(C#N)(C#N)[C@H](c3cccs3)[C@H]2C1,?,-1.0,-3.5%,21.2µM*,?,7.0%
O=C(CSc1ncn[nH]1)c1cccc([N+](=O)[O-])c1,25.1µM*,1.1,-0.9%,?,?,50.1µM*
COc1ccc(C)cc1Nc1nc2cc(Cl)c(Cl)cc2nc1-n1nc(C)cc1C,-5.8%[59 µM],nt,nt,nt,-2.0%,nt
Cn1c(=O)c2[nH]c(-c3ccccc3)c(O)c2n(C)c1=O,2.24µM*,-21.2,-9.9%,26.7µM*,-19.3%,14.1µM*
CCc1ccc(Nc2n[n+](-c3ccccc3)c(/C=C/c3ccccc3)s2)cc1,39.8µM*,nt,1.7%,nt,nt,50.1µM*
Cc1ccc2[nH]c(=O)c(CN(CCc3ccccc3)C(c3nnnn3Cc3ccco3)C(C)C)cc2c1 (stereo unspecified),?,-0.7,0.0%,-3.0%,-2.0%,17.8µM*
Cc1nc2cnc(N(C)C)nc2n(-c2ccccc2)c1=O,-2.7%[0.501 µM],nt,nt,nt,-1.0%,16.7%
COC(=O)c1cc(C(=O)OC)n(Cc2ccc(C)cc2)c1C,50.1µM*,-1.4,-2.1%,-15.1%,11.7%,5.7%
CCOC(=O)Cc1[nH]nc2c1C(c1cc(OC)ccc1OC)C(C#N)=C(N)O2 (stereo unspecified),10.5%,-0.1,1.2%,-14.8%,0.4%,1.2%
